# The entries come from a sample that favours the strongest signals as a whole.
# B1: Si Bti9 1b-V5-his (Solanum lycopersicum) (protein)
# chain: MQCNRGCDLALASFYVWRGSNLTLISEMFSTSIADIVSYNNRDNIPNQDSVIAGTRINIPFRCDCLNDGEVLGHAFPYRVKSGDTYDLVARNYSDLTTAQWMMKFNSYPENNIPNTVNLSVVVNCSCGNSDVSKDFGLFVTYPVRAEDNLTSVASAANVSEDIIRRYNPAAVSILDIGQGIIYIPGRDRNGNFPPLPTSTDGLSGGAKKGGRADPAFLYKVVINSKLEGKPIPNPLLGLDSTRTGHHHHHH
# What was measured:
# Experiment in all cases: glycan array binding signal (z-score within array); higher = stronger binding
# Details in all cases: glycan notation: IUPAC condensed, linker removed
# Fuc(a1-2)Gal(b1-3)GalNAc = target: Fuc(a1-2)Gal(b1-3)GalNAc
# How it was run: (§1)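 Columns mapping to the same glycan were averaged after glycan names were converted to IUPAC-condensed notation. The data come from 3228 arrays in the Consortium for Functional Glycomics database, limited to those with an available protein sequence. Binding is reported as a within-array Z-score averaged across arrays of one protein sequence and across linkers.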
# [1] = target: Fuc(a1-2)[Gal(a1-3)]Gal(b1-4)[Fuc(a1-3)]Glc
# How it was run: as §1
# [2] = target: Fuc(a1-2)[GalNAc(a1-3)]Gal(b1-4)GlcNAc(b1-2)Man(a1-3)[Fuc(a1-2)[GalNAc(a1-3)]Gal(b1-4)GlcNAc(b1-2)Man(a1-6)]Man(b1-4)GlcNAc(b1-4)[Fuc(a1-6)]GlcNAc
# How it was run: as §1
# [3] = target: Fuc(a1-2)[GalNAc(a1-3)]Gal(b1-4)GlcNAc(b1-3)Gal(b1-4)GlcNAc(b1-3)Gal(b1-4)GlcNAc
# How it was run: as §1
# [4] = target: Fuc(a1-2)[GalNAc(a1-3)]Gal(b1-4)[Fuc(a1-3)]GlcNAc
# How it was run: as §1
# Gal(a1-3)Gal(b1-3)GlcNAc = target: Gal(a1-3)Gal(b1-3)GlcNAc
# How it was run: as §1
# [5] = target: Gal(a1-3)Gal(b1-3)GlcNAc(b1-2)Man
# How it was run: as §1
# Gal(a1-3)Gal(b1-4)Glc = target: Gal(a1-3)Gal(b1-4)Glc
# How it was run: as §1
# [6] = target: Gal(a1-3)Gal(b1-4)GlcNAc(b1-2)Man
# How it was run: as §1
# [7] = target: Gal(a1-3)[Gal(a1-4)]Gal(b1-4)GlcNAc
# How it was run: as §1
# Gal(b1-3)Gal = target: Gal(b1-3)Gal
# How it was run: as §1
# Gal(b1-3)GlcNAc(b1-2)Man = target: Gal(b1-3)GlcNAc(b1-2)Man
# How it was run: as §1
# [8] = target: Gal(b1-3)GlcNAc(b1-2)Man(a1-3)[Gal(b1-3)GlcNAc(b1-2)Man(a1-6)]Man(b1-4)GlcNAc(b1-4)[Fuc(a1-6)]GlcNAc
# How it was run: as §1
# [9] = target: Gal(b1-3)GlcNAc(b1-3)Gal(b1-3)GlcNAc
# How it was run: as §1
# [10] = target: Gal(b1-3)GlcNAc(b1-3)Gal(b1-4)GlcNAc(b1-6)[Gal(b1-3)GlcNAc(b1-3)]Gal(b1-4)Glc
# How it was run: as §1
# [11] = target: Gal(b1-3)[Fuc(a1-4)]GlcNAc(b1-2)Man
# How it was run: as §1
# [12] = target: Gal(b1-4)GlcNAc(b1-2)Man(a1-3)[GlcNAc(b1-2)Man(a1-6)]Man(b1-4)GlcNAc(b1-4)GlcNAc
# How it was run: as §1
# [13] = target: Gal(b1-4)GlcNAc(b1-2)Man(a1-3)[Man(a1-6)]Man(b1-4)GlcNAc(b1-4)GlcNAc
# How it was run: as §1
# [14] = target: Gal(b1-4)GlcNAc(b1-2)Man(a1-6)[GlcNAc(b1-2)Man(a1-3)]Man(b1-4)GlcNAc(b1-4)GlcNAc
# How it was run: as §1
# [15] = target: Gal(b1-4)GlcNAc(b1-3)Gal(b1-4)GlcNAc(b1-3)Gal(b1-4)GlcNAc(b1-3)Gal(b1-4)GlcNAc(b1-3)Gal(b1-4)GlcNAc(b1-2)Man(a1-3)[Gal(b1-4)GlcNAc(b1-3)Gal(b1-4)GlcNAc(b1-3)Gal(b1-4)GlcNAc(b1-3)Gal(b1-4)GlcNAc(b1-3)Gal(b1-4)GlcNAc(b1-2)Man(a1-6)]Man(b1-4)GlcNAc(b1-4)[Fuc(a1-6)]GlcNAc
# How it was run: as §1
# [16] = target: Gal(b1-4)GlcNAc(b1-3)Gal(b1-4)GlcNAc(b1-3)[Gal(b1-4)GlcNAc(b1-3)Gal(b1-4)GlcNAc(b1-6)]GalNAc
# How it was run: as §1
# [17] = target: Gal(b1-4)GlcNAc(b1-3)Gal(b1-4)[Fuc(a1-3)]GlcNAc(b1-3)Gal(b1-4)[Fuc(a1-3)]GlcNAc
# How it was run: as §1
# [18] = target: Gal(b1-4)GlcNAc(b1-6)Gal(b1-4)GlcNAc
# How it was run: as §1
# [19] = target: Gal(b1-4)GlcNAc(b1-6)GalNAc
# How it was run: as §1
# Gal6P(b1-4)GlcNAc = target: Gal6P(b1-4)GlcNAc
# How it was run: as §1
# [20] = target: GalNAc(b1-3)Gal(a1-6)Gal(b1-4)Glc
# How it was run: as §1
# [21] = target: GalNAc3S(b1-4)[Fuc(a1-3)]GlcNAc
# How it was run: as §1
# GalNAc4S6S(b1-4)GlcNAc = target: GalNAc4S6S(b1-4)GlcNAc
# How it was run: as §1
# [22] = target: GlcNAc(b1-2)[GlcNAc(b1-4)]Man(a1-3)[GlcNAc(b1-2)Man(a1-6)]Man(b1-4)GlcNAc(b1-4)GlcNAc
# How it was run: as §1
# [23] = target: GlcNAc(b1-3)Gal(b1-4)GlcNAc(b1-3)Gal(b1-4)GlcNAc(b1-3)Gal(b1-4)GlcNAc(b1-2)Man(a1-3)[GlcNAc(b1-3)Gal(b1-4)GlcNAc(b1-3)Gal(b1-4)GlcNAc(b1-3)Gal(b1-4)GlcNAc(b1-2)Man(a1-6)]Man(b1-4)GlcNAc(b1-4)GlcNAc
# How it was run: as §1
# GlcNAc(b1-3)GalNAc = target: GlcNAc(b1-3)GalNAc
# How it was run: as §1
# [24] = target: GlcNAc(b1-4)GlcNAc(b1-4)GlcNAc(b1-4)GlcNAc(b1-4)GlcNAc(b1-4)GlcNAc
# How it was run: as §1
# [25] = target: GlcNAc(b1-4)[GlcNAc(b1-6)]GalNAc
# How it was run: as §1
# [26] = target: Man(a1-3)[Man(a1-6)]Man(b1-4)GlcNAc(b1-4)GlcNAc
# How it was run: as §1
# Man(a1-6)Man = target: Man(a1-6)Man
# How it was run: as §1
# [27] = target: Neu5Ac(a2-3)Gal(b1-3)GlcNAc6S
# How it was run: as §1
# [28] = target: Neu5Ac(a2-3)Gal(b1-3)[Fuc(a1-4)]GlcNAc(b1-3)Gal(b1-4)[Fuc(a1-3)]GlcNAc
# How it was run: as §1
# [29] = target: Neu5Ac(a2-3)Gal(b1-3)]Neu5Ac(a2-3)Gal(b1-4)]GlcNAc
# How it was run: as §1
# [30] = target: Neu5Ac(a2-3)Gal(b1-4)GlcNAc(b1-2)Man
# How it was run: as §1
# [31] = target: Neu5Ac(a2-3)Gal(b1-4)GlcNAc(b1-6)GalNAc
# How it was run: as §1
# [32] = target: Neu5Ac(a2-3)Gal(b1-4)GlcNAc(b1-6)[Gal(b1-3)]GalNAc
# How it was run: as §1
# [33] = target: Neu5Ac(a2-3)Gal(b1-4)GlcNAc6S
# How it was run: as §1
# [34] = target: Neu5Ac(a2-3)[Neu5Ac(a2-6)]GalNAc
# How it was run: as §1
# Neu5Ac(a2-6)Gal = target: Neu5Ac(a2-6)Gal
# How it was run: as §1
# [35] = target: Neu5Ac(a2-6)Gal(b1-4)GlcNAc(b1-2)Man(a1-6)Man(b1-4)GlcNAc(b1-4)GlcNAc
# How it was run: as §1
# Neu5Ac(b2-6)GalNAc = target: Neu5Ac(b2-6)GalNAc
# How it was run: as §1
binder,measurement,setting,value
B1,glycan array binding signal (z-score),Fuc(a1-2)Gal(b1-3)GalNAc,-0.261
same,glycan array binding signal (z-score),[1],-0.298
same,glycan array binding signal (z-score),[2],0.032
same,glycan array binding signal (z-score),[3],0.217
same,glycan array binding signal (z-score),[4],-0.245
same,glycan array binding signal (z-score),Gal(a1-3)Gal(b1-3)GlcNAc,11.5
same,glycan array binding signal (z-score),[5],6.21
same,glycan array binding signal (z-score),Gal(a1-3)Gal(b1-4)Glc,-0.169
same,glycan array binding signal (z-score),[6],-0.206
same,glycan array binding signal (z-score),[7],2.94
same,glycan array binding signal (z-score),Gal(b1-3)Gal,-0.313
same,glycan array binding signal (z-score),Gal(b1-3)GlcNAc(b1-2)Man,-0.032
same,glycan array binding signal (z-score),[8],-0.076
same,glycan array binding signal (z-score),[9],0.11
same,glycan array binding signal (z-score),[10],-0.125
same,glycan array binding signal (z-score),[11],1.83
same,glycan array binding signal (z-score),[12],-0.243
same,glycan array binding signal (z-score),[13],-0.294
same,glycan array binding signal (z-score),[14],-0.277
same,glycan array binding signal (z-score),[15],-0.258
same,glycan array binding signal (z-score),[16],0.207
same,glycan array binding signal (z-score),[17],-0.264
same,glycan array binding signal (z-score),[18],-0.272
same,glycan array binding signal (z-score),[19],2.79
same,glycan array binding signal (z-score),Gal6P(b1-4)GlcNAc,-0.317
same,glycan array binding signal (z-score),[20],-0.348
same,glycan array binding signal (z-score),[21],4.72
same,glycan array binding signal (z-score),GalNAc4S6S(b1-4)GlcNAc,-0.18
same,glycan array binding signal (z-score),[22],-0.289
same,glycan array binding signal (z-score),[23],3.41
same,glycan array binding signal (z-score),GlcNAc(b1-3)GalNAc,-0.322
same,glycan array binding signal (z-score),[24],-0.156
same,glycan array binding signal (z-score),[25],5.97
same,glycan array binding signal (z-score),[26],-0.362
same,glycan array binding signal (z-score),Man(a1-6)Man,5.02
same,glycan array binding signal (z-score),[27],0.024
same,glycan array binding signal (z-score),[28],-0.294
same,glycan array binding signal (z-score),[29],-0.311
same,glycan array binding signal (z-score),[30],0.768
same,glycan array binding signal (z-score),[31],-0.254
same,glycan array binding signal (z-score),[32],-0.108
same,glycan array binding signal (z-score),[33],10.6
same,glycan array binding signal (z-score),[34],-0.269
same,glycan array binding signal (z-score),Neu5Ac(a2-6)Gal,3.19
same,glycan array binding signal (z-score),[35],-0.285
same,glycan array binding signal (z-score),Neu5Ac(b2-6)GalNAc,-0.242
